PubChem BioAssay AID588473 (Sanford-Burnham Center for Chemical Genomics, 2011)
About 1,600 (0.46%) of roughly 350,000 compounds were called active.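 Rule for the calls: active = activation of at least 50%, plus an integration ratio under a set limit after plate pattern correction; inactive = the rest.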 The full list was thinned out, with actives kept by preference.

System: CRF-binding protein / CRF receptor 2 complex (human)
Assay: activators of CRF-R2 with CRF-BP – cell-based, HEK293, calcium dye fluorescence, uHTS, primary screen (AID 588473);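 note: plate controls were neutral control wells without compound for no effect and CRF at EC100 for full effect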
Settings: calcium dye fluorescence (FLIPR), at 13.2 µM, stronger effect = higher value, percent of saturating CRF peptide response

| SMILES | activation |
| --- | --- |
| COc1ccc(N(CC(=O)Nc2ccc(F)c(F)c2)S(=O)(=O)c2c(C)[nH]c(=O)[nH]c2=O)cc1 | -1.2% (inactive) |
| O=C1c2cccc3c([N+](=O)[O-])ccc(c23)C(=O)N1CC1CCCO1 (stereo not drawn) | 12.3% (inactive) |
| CCc1ccc(CN(C)C(=O)CCc2nnc(-c3ccc(-c4ccccc4)cc3)o2)nc1 | -0.63% (inactive) |
| Cc1ccc(-c2nn(-c3ccccc3)cc2/C=C2\SC(=S)N(CCCCCC(=O)O)C2=O)o1 | 60.7% (active) |
| Cc1c(NC(=O)c2coc(=O)c(Br)c2)c(=O)n(-c2ccccc2)n1C | -1.21% (inactive) |
| Cc1ccc(-n2c(C)cc(C(=O)CN3C(=O)C(=O)N(C4CCCC4)C3=O)c2C)cc1 | 161% (active) |
| COc1cccc(N(CC(=O)NC2CCCC2)C(=O)Cn2nnc(-c3ccc(C)cc3)n2)c1 | -0.55% (inactive) |
| CCOc1ccc(NC(=O)c2ccc(CSc3nnnn3C)cc2)cc1 | 1.79% (inactive) |
| CCC(C)(C)NC(=O)/C=C/c1cc(OC)c(OC)c(S(=O)(=O)N2CCc3ccccc32)c1 | 3.27% (inactive) |
| Cc1cc(C)c(S(=O)(=O)NCC(c2ccc3c(c2)OCO3)N2CCOCC2)c(C)c1 (stereo not drawn) | -1.15% (inactive) |
| Cc1cc(Cl)ccc1C(=O)C1CCCN(C(=O)c2ccc3c(c2)OCO3)C1 (stereo not drawn) | -0.83% (inactive) |
| Cc1csc(=O)n1CC(=O)OCC(=O)N(CC(C)C)c1c(N)n(Cc2ccccc2)c(=O)[nH]c1=O | -0.29% (inactive) |
| Nc1cc(C(=O)N2CCN(c3ccccc3Cl)CC2)ccc1N1CC2CC(C1)c1cccc(=O)n1C2 (stereo not drawn) | 0.29% (inactive) |
| Cc1ccc(NC(=O)CSc2nc(=O)n(CCN(C)C)c3c2CCCC3)c(C)c1 | -0.4% (inactive) |
| CC(=O)NC12CC3CC(C1)CC(C(=O)N1CCN(S(=O)(=O)c4cccs4)CC1)(C3)C2 | -0.5% (inactive) |
| CCCCCC(=O)NC(=S)NNC(=O)c1ccc([N+](=O)[O-])cc1 | 96.3% (active) |
| CN1C(=O)c2cccc3c(N)ccc(c23)C1=O | 222% (active) |
| CCOC(=O)c1ccc(N/C(=N/S(=O)(=O)c2ccccc2)c2ccccc2)cc1 | -1.91% (inactive) |
| Cc1cccc(C(C)C)c1NC(=O)COC(=O)C1CC(=O)N(Cc2ccccc2)C1 (stereo not drawn) | -1.23% (inactive) |
| COC(=O)c1ccc(C(=O)OC)c(NC(=S)N2CCN(c3cc(Cl)ccc3C)CC2)c1 | 2.16% (inactive) |
| CCOC(=O)NC(=O)C(=CNc1cccc(OC)c1)C(=O)NC(=O)OCC | 2.88% (inactive) |
| O=C(NNC(=S)Nc1ccc(Br)cc1Cl)c1ccco1 | -1.64% (inactive) |
| CCCCNC(=O)c1ccccc1NC(=O)c1ccccc1N(C)S(C)(=O)=O | -1.79% (inactive) |
